Screens as filed in PubChem BioAssay.
Most compounds without a hit are left out; they make up all but 7.5% or so of the library.
ELG1 genotox: genotoxicity induction in ELG1-luciferase HEK293T cells | AID 504466 | actives 1.3% (n = 330,000) | Potency, µM (highest dose often 46 µM), without a hit: at the highest dose activity change, positive = activation, hits mostly activators | HEK293T ELG1-luciferase reporter, luminescence, 16 h; also: % of control where 0% means no effect; nearly all actives have a fitted effect of over 60% in size
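Cells (2,000/well) expressing the ELG1-luciferase fusion are dosed by pin tool and kept 16 hr at 37 °C, 5% CO2. Signal comes from ONE-Glo luciferase reagent after 30 min at room temperature.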
Luc counter: blocks Kinase-Glo luciferase, a counter-screen artifact. actives 0.28% (n = 200,000). Q27757. AID 1379. Kinase-Glo luciferase, ATP luminescence, 8 min. Potency, µM (doses to about 38.3 µM), inactives show at the highest dose activity change, negative = inhibition, actives largely listed as inhibitors; also: % is scaled to controls: 0 for no effect and ±100 for the full control effect; nearly all actives have a fitted effect of over 60% in size
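Kinase-Glo luciferase light output from ATP and luciferin was measured with 10 uM ATP, within the enzyme's linear range. Buffer: 50 mM imidazole pH 7.2, 50 mM KCl, 7 mM MgCl2, 0.01% Tween 20, 0.05% BSA; luminescence read after 8 min at ambient temperature.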
FLuc counter: counter-screen for miR-21 project: firefly luciferase inhibitors or activators. P08659. purified FLuc, Km substrates, luminescence inhibition. Potency, µM (highest dose often 57.5 µM), for the others: top-dose activity change, negative = inhibition, most hits filed as inhibitors. actives 6.9% (n = 360,000);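 also: plate controls were vehicle for no effect and reference inhibitor for full effect; nearly all actives have a fitted effect of over 55% in size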
Target sequence (P08659 whole entry, looked up): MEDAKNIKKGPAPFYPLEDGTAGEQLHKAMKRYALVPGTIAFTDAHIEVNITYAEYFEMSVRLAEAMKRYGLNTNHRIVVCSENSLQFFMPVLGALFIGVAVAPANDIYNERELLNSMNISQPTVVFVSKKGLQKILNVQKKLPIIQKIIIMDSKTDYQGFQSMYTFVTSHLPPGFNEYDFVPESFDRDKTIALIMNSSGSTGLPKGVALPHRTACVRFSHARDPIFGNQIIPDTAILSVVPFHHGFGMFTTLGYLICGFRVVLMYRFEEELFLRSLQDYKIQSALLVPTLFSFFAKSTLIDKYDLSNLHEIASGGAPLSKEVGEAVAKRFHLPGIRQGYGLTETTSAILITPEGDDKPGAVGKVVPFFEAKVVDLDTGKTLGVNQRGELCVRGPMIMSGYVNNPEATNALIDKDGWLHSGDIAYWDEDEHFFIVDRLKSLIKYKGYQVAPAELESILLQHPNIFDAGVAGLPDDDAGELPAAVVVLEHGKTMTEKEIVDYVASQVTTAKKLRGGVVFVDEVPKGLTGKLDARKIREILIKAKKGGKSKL
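Biochemical qHTS of compounds, final roughly 60 µM downward over six points, against 10 nM purified firefly luciferase using Km concentrations of substrates (10 uM D-luciferin, 10 uM ATP) in Tris acetate pH 7.5 buffer; luminescence output.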
SMN2 splice up: enhancers of SMN2 splice variant expression; HEK293 SMN2-luciferase splicing reporter, luminescence, 30-36 h; Potency, µM (top dose mostly 46.1 µM), inactives show at the top dose activity change, positive = activation, usual class: activators; actives 2.8% (n = 210,000); AID 1458; also: % of control where 0% means no effect; nearly all actives have a fitted effect of over 55% in size
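HEK293 cells carry an SMN2 minigene-luciferase reporter in which exon 7 inclusion puts luciferase in frame. Cells were seeded at 2000 cells/well, attached for 10-12 hours, then exposed to compounds for 30-36 hours at 37C before ONE-Glo luminescence.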
NPC1 prom act: activates the NPC1 promoter | Potency, µM (titrated, usually from 9.22 µM), for inactives: at the highest dose activation, usual class: activators | actives 2.4% (n = 320,000) | Huh7 NPC1 promoter luciferase reporter, 24 h; also: % of control where 0% means no effect; nearly all actives have a fitted effect of over 60% in size
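Huh7 reporter cells (NPC1 promoter driving luciferase) are dosed with compound for 24 h at 37 °C, 5% CO2; luciferase detection reagent is then added and luminescence measured after 10 min at ambient temperature.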
Rab9 promoter act: Rab9 promoter activation; Huh7 Rab9 promoter-luciferase reporter, luminescence, 24 h; actives 2.8% (n = 320,000); Potency, µM (top dose mostly 9.22 µM), for inactives: at the highest dose activation, negative = inhibition, most hits filed as activators; also: % of control where 0% means no effect; nearly all actives have a fitted effect of over 60% in size
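Huh7 reporter line, Rab9 promoter upstream of luciferase. Compound exposure 24 h at 37 °C in reduced-serum medium with 10% FBS. Read-out: luminescence.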
* = called active by the depositor; ? = inconclusive; / = not tested or not shown; [ ] = another dose, or the depositor's remark. Calls follow the shape of the dose curve; as a rule, active = well fitted curve in the direction sought with a large enough effect; inconclusive = small, poorly fitted or top-dose-only effect, or another doubt; inactive = no such curve, though single readings can be large; an effect the other way counts as inactive or inconclusive. Potency is read from the fitted curve at half-maximal effect.

SMILES	ELG1 genotox	Luc counter	FLuc counter	SMN2 splice up	NPC1 prom act	Rab9 promoter act
CCC1(C)N=C(c2ccc3c(c2)OCO3)CC(c2ccccc2O)N1 (stereo not drawn)	10.1%	?	7.57µM*	?	11.4%	?
CC(C)(N=NC(C)(C)C1=NCCN1)C1=NCCN1	/	1.0%[7.66 µM]	/	-7.9%[9.22 µM]	/	/
CC(=O)Nc1ccc(NC(=O)c2ccccc2CCc2ccccc2)cc1	-6.0%	1.2%	-1.8%	31.6µM*	0.5%	-4.1%
CCOc1ccc(CNC(=O)C2CCCN(c3nn4cc(-c5ccc(F)cc5)nc4s3)C2)cc1 (stereo not drawn)	/	/	-17.3%	/	/	/
COc1cc(/C=N/NC(=Nc2ccc(C)cc2)c2nc3ccccc3s2)ccc1O	2.59µM*	-6.5%	2.69µM*	-9.4%	27.5%	?
CNC(=O)c1cc2cc(OC)ccc2oc1=N	2.4%	-3.9%	-16.6%	-13.4%	-6.6%	0.0%
CCOc1ccc(NC(=O)CCCn2c(C)c3cnn(-c4ccccc4)c(=O)c3c2C)cc1	/	/	-1.7%	-6.1%	/	/
Cn1ncc2c(Nc3ccc(Cl)cc3)ncnc21	11.0%	/	?	/	-4.3%	-0.6%
Cc1ccc(NC(=O)c2ccc(Cl)c(N3C(=O)C=CC3=O)c2)cc1	6.7%	-1.5%	9.53µM*	-5.4%	-12.4%	-6.5%
COc1cc(CNC23CC4CC(CC(C4)C2)C3)ccc1OCc1ccccc1	-6.2%	-3.4%	-1.6%	-49.5%	-2.1%	-13.8%
C=CCC(=O)N1CCCC(CNC(=O)c2ccc(-c3ccccc3)cc2)C1 (stereo not drawn)	-0.4%	-1.0%	23.9µM*	/	-2.0%	-3.4%
CN(C)c1ccc(NC(=O)CSC2=Nc3ccccc3C3=NC(CC(=O)NCc4ccccc4)C(=O)N23)cc1 (stereo not drawn)	/	/	0.3%	/	/	/
CCOC(=O)c1sc(NC(=O)CC2OC(=O)c3ccccc32)nc1C (stereo not drawn)	1.6%	/	?	/	-3.4%	0.2%
COc1ccc(OC)c(S(=O)(=O)Nc2cc3c4c(c2)C(C)C(=O)N4CCC3)c1 (stereo not drawn)	2.3%	/	-2.5%	/	-1.7%	-0.1%
O=C(COc1ccc(CO)cc1Cl)Nc1ccc(F)cc1	0.366µM*	-20.3%	0.849µM*	-8.3%	2µM*	1.12µM*
COc1ccc2c(CNCCc3ccco3)c(C(=O)O)n(Cc3ccc(F)cc3)c2c1	/	/	5.8%	/	/	/
CN(C)c1nc(N)ncc1-c1ccc(Oc2ccccc2)cc1	-4.4%	/	-0.9%	/	-0.6%	-2.7%
c1ccc2c(c1)oc1c(NCCN3CCOCC3)ncnc12	6.8%	0.5%	-12.1%	-4.4%	14.1%	3.7%
CCCCc1cc(=O)oc2cc(C)c3c(C(C)(C)C)coc3c12	/	/	-11.9%	2.2%	/	/
CCOC(=O)c1sc(NC(=O)c2ccc(Cl)s2)cc1C	2.31µM*	-1.4%	0.601µM*	7.94µM*	?	1µM*
O=C(N/N=C/c1ccc([N+](=O)[O-])o1)c1cc(-c2ccncc2)nc2ccccc12	-5.6%	-11.2%	?	-21.9%	-18.2%	-16.5%
CC(=O)Cc1nsc(NC(=O)c2ccc(-c3cccc(C(F)(F)F)c3)o2)n1	-3.1%	2.0%	9.53µM*	?	0.3%	1.4%
CCOC(=O)C1CCN(C(=O)CC(C)c2ccccc2)CC1 (stereo not drawn)	/	1.6%	7.3%	0.4%	/	/
O=C(Nc1nnc(S(=O)(=O)N2CCN(c3ccc(F)cc3)CC2)s1)c1ccco1	4.6%	/	19µM*	/	0.6%	2.9%
O=C(CSc1nnc(-c2ccccn2)o1)Nc1ccccc1	?	0.1%	-16.0%	11.2µM*	2.51µM*	2.51µM*
SMILES	ELG1 genotox	Luc counter	FLuc counter	SMN2 splice up	NPC1 prom act	Rab9 promoter act
COc1ccc(-c2nc3ccccc3o2)cc1NC(=O)c1ccc(N2CCC(C)CC2)c([N+](=O)[O-])c1	/	/	?	21.5%	/	/
COc1ccc(S(=O)(=O)c2cn(C)c3cc(N4CCCC4)c(F)cc3c2=O)cc1	/	/	-1.7%	/	/	/
O=C1C2CC=CCC2C(=O)N1Cc1nnc(-c2ccc(Cl)cc2)o1 (stereo not drawn)	?	0.6%	19µM*	23.6%	12.3%	?
c1ccc(CNc2ncnc3c2cnn3-c2ccccc2)cc1	?	/	?	/	-12.2%	5.6%
O=C(Nc1cccc(Cl)c1)NC1CC2CCC(C1)N2Cc1ccco1 (stereo not drawn)	-0.5%	0.4%	-1.9%	5.2%	0.2%	11.3%
COc1cc2c(cc1OC)C(COc1ccccc1OC)N(C(=O)COc1ccc(Cl)cc1)CC2 (stereo not drawn)	/	/	-2.4%	/	/	/
Cc1ccc(/C=C/C(=O)Nc2ccncc2)o1	3.3%	-2.9%	16.9µM*	2.0%	3.8%	1.7%
O=C(NNC(=O)c1cc2cc(Br)ccc2oc1=O)c1ccc(O)cc1	-1.3%	-1.0%	-17.1%	-4.2%	-3.7%	-2.0%
CC(C)(C)C(=O)Nc1ccc(C(=O)NCc2cccnc2)cc1	/	-1.1%	?	3.4%	/	/
CCNC(=S)Nn1cnc2ccccc21	-0.2%	/	2.1%	/	-3.9%	-1.7%
CC1=NN(C(N)=S)C(=O)C1N=Nc1cccc(Cl)c1C (stereo not drawn)	7.2%	/	10.7µM*	/	?	3.55µM*
Cc1cc([N+](=O)[O-])ccc1N=Nc1c(N)[nH]n(-c2ccccc2)c1=O	-1.4%	-3.5%	-6.2%	2.2%	7.6%	-2.2%
O=C(Nc1ccccc1C(=O)Nc1ccccc1C(=O)O)c1ccccc1	-18.1%	/	15.1µM*	/	-5.5%	2.7%
Cc1ccc(/C=C/C(=O)Nc2ccc(N(C)C)cc2)o1	?	7.6%	3.01µM*	14.1µM*	?	?
Cc1ccc(S(=O)(=O)c2cn(Cc3ccccc3)c3cc(N4CCCC4)c(F)cc3c2=O)cc1C	/	/	-1.3%	/	/	/
CCCC(=O)Nc1cc(C)c(NC(=O)c2ccccn2)cn1	3.9%	-8.5%	-19.0%	7.9%	24.0%	?
COc1cccc(C(=O)NCC(=O)N/N=C/c2cccnc2)c1	2.5%	/	2.5%	/	-2.4%	-0.3%
Cc1ccc(-n2c(C)cc(/C=N/NC(=O)c3ccncc3)c2C)cc1C	-1.1%	-3.0%	8.49µM*	-21.6%	-7.0%	24.3%
Cc1cccc(N2CSC3=C(C#N)C(c4ccc(C)o4)CC(=O)N3C2)c1 (stereo not drawn)	?	-8.3%	16.9µM*	5.7%	-3.2%	3.9%
CCN1CCN(Cc2c(O)ccc3c2O/C(=C\C=C\c2ccccc2)C3=O)CC1	0.0%	3.4%	10.7µM*	-23.6%	6.1%	7.2%
Cc1ccc(C(=O)NCC(=O)NC23CC4CC(CC(C4)C2)C3)cc1	16.4µM*	/	-19.1%	/	26.1%	?
Cn1cccc1C(=O)OCc1cc(-c2ccco2)on1	?	/	23.9µM*	/	3.55µM*	3.16µM*
COc1ccccc1/C=C/c1nc(C#N)c(N2CCCCCC2)o1	/	/	1.8%	16.9%	/	/
Cn1c(SCc2ccc(F)cc2)nnc1-c1cccs1	?	-5.0%	19µM*	?	2.24µM*	3.98µM*
